# Screens (PubChem BioAssay)
# An excerpt weighted towards active compounds, which were near 3.6% of everything screened.
# mHTT CaM bind: mHTT-calmodulin interaction abrogation | P42858 | AlphaScreen His-mHTT/GST-CaM binding, luminescence | inhibition, % at 15 µM | 190,000 compounds, 3.6% hits | AID 1671202;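 note: 0% = both proteins with DMSO and 100% = one protein alone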
# Target sequence (P42858 whole entry, looked up, stated change not applied): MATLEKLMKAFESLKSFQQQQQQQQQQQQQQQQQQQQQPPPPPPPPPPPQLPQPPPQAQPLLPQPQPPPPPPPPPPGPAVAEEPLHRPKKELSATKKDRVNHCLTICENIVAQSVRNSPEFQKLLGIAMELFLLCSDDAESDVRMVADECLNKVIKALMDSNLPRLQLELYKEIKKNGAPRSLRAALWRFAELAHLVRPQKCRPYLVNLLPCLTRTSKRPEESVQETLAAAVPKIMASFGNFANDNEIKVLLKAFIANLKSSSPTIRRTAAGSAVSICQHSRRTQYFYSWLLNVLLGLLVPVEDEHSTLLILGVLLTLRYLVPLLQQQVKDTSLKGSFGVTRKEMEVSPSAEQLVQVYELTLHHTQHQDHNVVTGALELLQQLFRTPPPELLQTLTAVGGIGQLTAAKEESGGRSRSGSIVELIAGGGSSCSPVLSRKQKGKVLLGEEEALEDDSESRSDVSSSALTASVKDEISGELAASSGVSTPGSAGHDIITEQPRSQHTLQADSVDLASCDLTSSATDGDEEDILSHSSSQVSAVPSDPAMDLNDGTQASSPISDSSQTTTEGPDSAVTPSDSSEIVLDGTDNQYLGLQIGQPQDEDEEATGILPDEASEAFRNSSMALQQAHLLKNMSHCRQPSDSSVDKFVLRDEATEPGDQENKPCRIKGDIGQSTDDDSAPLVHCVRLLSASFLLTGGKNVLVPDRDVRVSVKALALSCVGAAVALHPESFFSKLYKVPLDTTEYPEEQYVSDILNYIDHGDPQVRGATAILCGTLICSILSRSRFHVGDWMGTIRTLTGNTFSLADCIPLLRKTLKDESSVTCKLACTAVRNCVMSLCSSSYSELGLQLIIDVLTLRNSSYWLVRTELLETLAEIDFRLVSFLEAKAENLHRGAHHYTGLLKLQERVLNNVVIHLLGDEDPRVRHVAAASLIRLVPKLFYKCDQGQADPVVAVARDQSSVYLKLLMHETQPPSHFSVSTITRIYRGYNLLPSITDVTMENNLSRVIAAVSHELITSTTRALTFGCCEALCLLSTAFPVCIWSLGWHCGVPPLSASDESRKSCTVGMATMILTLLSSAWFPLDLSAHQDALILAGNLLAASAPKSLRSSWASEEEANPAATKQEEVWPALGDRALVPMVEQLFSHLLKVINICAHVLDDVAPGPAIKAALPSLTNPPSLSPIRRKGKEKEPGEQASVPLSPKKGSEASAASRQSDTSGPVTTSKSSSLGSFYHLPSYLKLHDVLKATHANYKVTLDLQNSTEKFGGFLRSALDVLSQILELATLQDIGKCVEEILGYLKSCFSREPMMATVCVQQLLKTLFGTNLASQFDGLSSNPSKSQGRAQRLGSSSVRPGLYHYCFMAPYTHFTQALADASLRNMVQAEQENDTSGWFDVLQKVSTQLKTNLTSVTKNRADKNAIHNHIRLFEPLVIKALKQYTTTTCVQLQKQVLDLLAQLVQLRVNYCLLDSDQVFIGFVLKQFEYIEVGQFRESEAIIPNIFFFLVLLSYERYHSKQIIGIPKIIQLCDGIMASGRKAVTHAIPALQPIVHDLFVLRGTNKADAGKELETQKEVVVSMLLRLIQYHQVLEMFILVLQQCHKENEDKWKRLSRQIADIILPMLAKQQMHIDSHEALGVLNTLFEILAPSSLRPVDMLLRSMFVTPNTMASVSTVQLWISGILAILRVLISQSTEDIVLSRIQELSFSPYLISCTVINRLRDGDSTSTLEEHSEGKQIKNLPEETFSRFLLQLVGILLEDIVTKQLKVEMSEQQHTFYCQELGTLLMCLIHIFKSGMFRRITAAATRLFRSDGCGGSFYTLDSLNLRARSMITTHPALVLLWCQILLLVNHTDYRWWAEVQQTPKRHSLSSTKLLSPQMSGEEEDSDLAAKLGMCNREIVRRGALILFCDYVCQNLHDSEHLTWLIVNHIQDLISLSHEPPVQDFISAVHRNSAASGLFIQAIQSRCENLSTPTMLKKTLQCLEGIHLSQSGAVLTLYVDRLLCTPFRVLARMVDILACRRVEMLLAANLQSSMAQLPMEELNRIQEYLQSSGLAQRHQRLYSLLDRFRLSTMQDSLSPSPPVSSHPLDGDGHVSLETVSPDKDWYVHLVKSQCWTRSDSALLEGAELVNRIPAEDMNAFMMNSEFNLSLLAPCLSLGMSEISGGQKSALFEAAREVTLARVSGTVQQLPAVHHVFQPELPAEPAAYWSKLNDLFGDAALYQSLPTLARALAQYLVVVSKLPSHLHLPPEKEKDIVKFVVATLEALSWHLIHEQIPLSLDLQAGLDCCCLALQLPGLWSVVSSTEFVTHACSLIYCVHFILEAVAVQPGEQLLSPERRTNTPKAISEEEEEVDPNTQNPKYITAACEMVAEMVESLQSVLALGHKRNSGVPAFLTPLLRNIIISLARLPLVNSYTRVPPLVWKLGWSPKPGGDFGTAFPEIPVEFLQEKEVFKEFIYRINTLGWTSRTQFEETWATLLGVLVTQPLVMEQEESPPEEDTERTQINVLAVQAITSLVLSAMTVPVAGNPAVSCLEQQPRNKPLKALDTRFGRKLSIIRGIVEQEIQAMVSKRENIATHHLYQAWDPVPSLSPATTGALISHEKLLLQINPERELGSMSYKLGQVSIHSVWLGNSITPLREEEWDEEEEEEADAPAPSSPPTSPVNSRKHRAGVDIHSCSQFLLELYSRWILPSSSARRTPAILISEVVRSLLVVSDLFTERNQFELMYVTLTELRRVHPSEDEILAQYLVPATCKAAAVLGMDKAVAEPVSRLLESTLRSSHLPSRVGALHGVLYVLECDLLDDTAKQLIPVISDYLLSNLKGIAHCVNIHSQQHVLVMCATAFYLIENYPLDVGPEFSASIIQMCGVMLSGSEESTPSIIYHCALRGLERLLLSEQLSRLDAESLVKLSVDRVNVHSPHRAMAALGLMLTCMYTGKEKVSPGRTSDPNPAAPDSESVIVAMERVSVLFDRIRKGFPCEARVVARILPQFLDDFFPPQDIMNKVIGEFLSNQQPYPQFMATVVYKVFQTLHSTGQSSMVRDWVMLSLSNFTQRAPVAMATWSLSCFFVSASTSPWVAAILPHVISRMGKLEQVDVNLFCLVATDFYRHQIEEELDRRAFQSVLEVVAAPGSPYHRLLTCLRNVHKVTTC
# Pf apPOL block: Pf-apPOL DNA polymerase inhibition; Recombinant Pf-apPOL, molecular beacon fluorescence, 1.5 h; inhibition, % at 10 µM; 210,000 compounds, 0.25% hits; AID 1794808
# * marks the source's active call; other numbers are inactive results; . = no result shown; ! = not active in a repeat. Cut-off read from the data, not from the text of the source: active = inhibition above about 50%; inactive = the rest.
SMILES,mHTT CaM bind,Pf apPOL block
CC(=O)N(C1=C(NC2CCCCC2)C(=O)c2ccccc2C1=O)c1ccc(F)c(F)c1,48.2,-6.4
COc1ccc(C(=S)NN)cc1,58.2*,.
CC(C)CC(C(=O)O)N1C(=O)C(=Cc2ccco2)SC1=S (stereo unspecified),6.2,16.4
O=C(Oc1ccc2c(=O)c(-c3ccc(Cl)cc3)coc2c1)c1cccc([N+](=O)[O-])c1,12.6,-15.3
Cc1c(NC(=O)c2ccccc2F)cccc1-c1nc2cc(Cl)ccc2o1,-18.1,2.8
CN1CCC(=O)N([C@H](COc2ccccc2)c2ccccc2)CC1,48.7,-11.2
CC(C)CC(=O)NC(c1ccc2c(c1)OCO2)c1ccc2cccnc2c1O (stereo unspecified),100.0*,-3.6
O=C(Cc1cccs1)N1CCc2nc3cc(-c4ccccc4Cl)[nH]n3c(=O)c2C1,52.0*,24.8
O=[N+]([O-])c1cc(C(F)(F)F)cc([N+](=O)[O-])c1N1CCCCC1,24.0,-2.0
Cc1ccc(C2CC(C(F)(F)F)n3nc(C(=O)N4CCN(c5ccccc5)CC4)cc3N2)cc1 (stereo unspecified),90.0*,-10.9
COc1ccccc1NC(=O)c1cnn(-c2ccccc2)c1NC(=O)c1cccc(F)c1,59.0*!,8.3
CC1(C)NC(=O)N(CC(O)CN(c2cccc([N+](=O)[O-])c2)S(=O)(=O)c2ccccc2)C1=O (stereo unspecified),-0.3,-6.3
COC(=O)[C@@H]1N2C(=O)[C@@H](NC(=O)C(C)Oc3ccccc3)[C@H]2SC1(C)C (stereo partly specified),66.4*,-6.7
Cn1ccc2c(-c3ccc(F)cc3)cc3c(c21)C1CCC3C1 (stereo unspecified),22.3,2.4
COc1cccc(OCc2cc(C3Nc4ccccc4C(=O)N3Cc3ccco3)ccc2OC)c1 (stereo unspecified),28.0,-8.4
CC(C)CC(=O)N1CCc2c(c(C(=O)NCc3ccc(F)cc3)nn2C)C1,59.0*,-0.8
COc1ccc(Br)c(/C=C/c2ccc3cccc(O)c3n2)c1,65.0*,-0.8
CCOc1cc(/C=C2\SC(=N)NC2=O)ccc1OCc1ccc(Br)cc1,34.0,3.3
O=C(CN1CCCC(COCc2ccccc2)C1)N1CCN(c2ccccc2)CC1 (stereo unspecified),3.5,-3.8
CCOc1cc(/C=C2\NC(=O)NC2=O)cc(Cl)c1OCc1ccccc1F,68.0*,-2.0
CCc1nc(SCC(=O)c2ccc(O)cc2O)n[nH]1,71.2*,-4.1
CC(C)C1C(=O)N(Cc2cn(CCC3OCCCO3)nn2)CCS(=O)(=O)N1Cc1ccc(-c2ccncc2)cc1 (stereo unspecified),16.6,-7.3
Cc1nc2cccnc2n1C1CCN(S(=O)(=O)c2ccc(Cl)s2)C1 (stereo unspecified),11.0,0.2
CCOC(=O)N1CCN(CC(O)COc2ccc(C3CCCCC3)cc2)CC1 (stereo unspecified),1.1,-5.0
O=c1[nH]c2ccc(N=Cc3cc(O)ccc3Br)cc2[nH]1,9.0,-2.9
SMILES,mHTT CaM bind,Pf apPOL block
CCOc1ccc(Nc2nc(-c3ccc(C)c(C)c3)cs2)cc1,24.7,-8.7
CC12CC(NC(=O)N1Cc1ccccc1)c1cc(Br)ccc1O2 (stereo unspecified),10.0,3.0
O=C(NCc1ccc2c(c1)OCO2)C1CCCN(c2nccnc2Sc2ccccc2)C1 (stereo unspecified),8.8,-1.7
Cc1cccc(CC(=O)NCC2CCN(Cc3ccccc3)CC2)c1,-8.5,-4.3
Cc1ccc(-n2c(C)ccc2C)c([N+](=O)[O-])c1,67.4*,-2.5
O=C(O)c1ccc(N=Cc2cc(Br)ccc2O)cc1,1.0,0.7
CC1CCc2c(sc3nc4c5ccccc5c(NCc5ccco5)nn4c(=O)c23)C1 (stereo unspecified),35.1,0.1
COc1ccccc1NC1=CC(=NS(=O)(=O)c2ccc(C)cc2)c2ccccc2C1=O,93.0*,4.6
COc1ccc(Nc2nc(C(=O)Nc3ccc4c(c3)OCCO4)cs2)c(OC)c1,53.3*,4.2
CCC(C)NC(=O)c1ccc(-c2ccc(F)cc2)nc1 (stereo unspecified),-4.4,0.9
CC(=O)Nc1ccc(N=Cc2cc(C)cc(I)c2O)cc1,65.0*,-7.3
O=C(NCc1cccnc1-c1ccccc1)c1ccc2c(c1)OCO2,0.3,-10.1
NS(=O)(=O)c1ccc(CNC(=O)Cc2csc(NC(=O)c3cccs3)n2)cc1,-0.2,-7.0
Cn1nnc(NCc2ccc(-c3ccc(Br)cc3)o2)n1,16.3,-4.4
O=C(CN1C(=O)c2cccnc2C1=O)N1CCN(c2ccccc2)CC1,12.0,-22.7
COc1ccccc1N1CCN(C(=O)COc2cc(C)c(Br)c(C)c2)CC1,56.0*,-4.6
